This experiment deals with VDR:RXRa (NR concentration 270 nM, RXRa partner concentration 90 nM). Nature of the experiment: PBM binding z-score (relative to random genomic background probes); higher = stronger binding; sequences stand for … in GC…GCGATTGACAGCGTAGAATGAAGG
The procedure: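 Protein-binding microarray (Agilent 4x180K custom design, double-stranded 60-nt probes: 5' GC cap, 34-nt variable region, 24-nt constant primer region; full probe sequence given). Purified or IVT nuclear receptor:RXRα heterodimers (3:1 NR:RXRα, mostly 270:90 nM) or homodimers were incubated for 1 h in PBS with 2% milk and no ligand, then detected with Alexa488 antibodies. Fluorescence from o1-orientation probes (~5 replicates averaged) was converted to z-scores against 500 random hg19 background probes. Variable regions are seed direct-repeat (DR0–DR5) sites, all their single-nucleotide variants and half-site ablations.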
On to ATATGTAGGTTAGGGTCAGTCAGAAAGTAGGGAA, for which the PBM binding z-score stood at 2.49.
The value for ATCGAAAGGTCTAAGGTGAGTATACCCACCCGAA was 0.393; that for CGTCAAAGGTCAATGCTAGGTCAGTGAAAGCATT was 6.01.
The value for CAAACTAGTTCAAGAGGTCAAAGTCCGCTTCCCG was 5.54; that for ACTTACGGGTCTACGAGGTTATAGCACGCGTATA was 2.83.
Regarding TCGTGTAGGTTACGGGGGCATTCAGGGATGAAGA, the PBM binding z-score stood at 4.42.
Regarding TGTATGAGGTTAAAGATCAGGGAACGTGGCGTCG, the PBM binding z-score was 2.15.
The value for TGTCAACGTTCAAAGGTAACGTAAGTATCCACAC was 0.617.
In turn, AGTCAAAGTTGAGGACGAGGTAACGTAAAGCACG gave a PBM binding z-score of 0.263.
For CAAACTAGGTCAAAAGGTCAAAGTCCGCTTCCCG, the PBM binding z-score was 6.32.
GCTAGTTGGTCAGTAAAATGTCACACACCGGTCG: the PBM binding z-score was -0.0389.
Then GCTTACGGGTCCAAGGTTATAGCATGAATAGAAT, with 1.26; and ATCGAAAGGTCGACGAGGTGAGTAAACACCGTTT, with 5.22.
Then CCAACTAGGTCAAAGGACAGTGAAAGGCGACGTA, with 1.45; and ATCGAAAGGTCAAGGTGAGTATAGAGAAAGGGAA, with 5.32; and TCTTGTAGATCAACAGGAGGTTAATAAAGATCGA, with 0.648.
Then CCGACGGGGGCAAAGGTTACCATACTCAGTACGA, with 5.11; and CGTCAAAGTTCAACTAAGGTTACGTAAAGCACGC, with 6.11; and CCGACTGGGGCAAGGTCACCATAACGCACAGCCA, with 3.26.
AGTCAAAGTTCAGGACGAGGTAACGTTAAGCACG came in with a PBM binding z-score of 2.97.
